# Hit rate of the full screen: of about 5,500 compounds, about 2,000 (36%) were called active. Not shown: some 18% with an inconclusive outcome. The list shows a part of the results. A number with no mark means an inactive call. No stated cut-off is given here; in the data, active means normalized growth mostly below about 0.91 (no sharp cut-off); inconclusive means no clear call, values can overlap the other calls; inactive means mostly above about 0.92.
# Test: chemical genetic growth profiling, strain panel (AID 1159580);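 further: tested at 20 µM; growth read once vehicle control cultures reached saturation at 30 °C; 1 = growth at the plate median or of vehicle wells; lower values mean less growth of the strain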
# Conditions: growth OD
# [1] = S. cerevisiae deletion strains, locus YAL013W, strain DEP1, hits give low values
# [2] = S. cerevisiae deletion strains, locus YBR229C, strain ROT2, hits give low values
# [3] = S. cerevisiae deletion strains, locus YCL061C, strain MRC1, hits give low values
# [4] = S. cerevisiae deletion strains, locus YDL101C, strain DUN1, hits give low values
# [5] = S. cerevisiae deletion strains, locus YDL134C, strain PPH21, hits give low values
# [6] = S. cerevisiae deletion strains, locus YDR150W, strain NUM1, hits give low values
# [7] = S. cerevisiae deletion strains, locus YEL061C, strain CIN8, hits give low values
# [8] = S. cerevisiae deletion strains, locus YGR078C, strain PAC10, hits give low values
# [9] = S. cerevisiae deletion strains, locus YGR229C, strain SMI1, hits give low values
# [10] = S. cerevisiae deletion strains, locus YHR030C, strain SLT2, hits give low values
# [11] = S. cerevisiae deletion strains, locus YHR087W, strain rtc3, hits give low values
# [12] = S. cerevisiae deletion strains, locus YJR043C, strain POL32, hits give low values
# [13] = S. cerevisiae deletion strains, locus YJR075W, strain HOC1, hits give low values
# [14] = S. cerevisiae deletion strains, locus YLR039C, strain RIC1, hits give low values
# [15] = S. cerevisiae deletion strains, locus YLR058C, strain SHM2 (second series), hits give low values
# [16] = S. cerevisiae deletion strains, locus YLR085C, strain ARP6, hits give low values
# [17] = S. cerevisiae deletion strains, locus YLR262C, strain YPT6, hits give low values
# [18] = S. cerevisiae deletion strains, locus YML094W, strain GIM5, hits give low values
# [19] = S. cerevisiae deletion strains, locus YMR219W, strain ESC1, hits give low values
# [20] = S. cerevisiae deletion strains, locus YMR263W, strain SAP30, hits give low values
# [21] = S. cerevisiae deletion strains, locus YMR307W, strain GAS1, hits give low values
# [22] = S. cerevisiae deletion strains, locus YNL153C, strain GIM3, hits give low values
# [23] = S. cerevisiae deletion strains, locus YNL298W, strain CLA4 (second series), hits give low values
# [24] = S. cerevisiae deletion strains, locus YNL322C, strain KRE1, hits give low values
# [25] = S. cerevisiae deletion strains, locus YNR030W, strain Alg12, hits give low values
# [26] = S. cerevisiae deletion strains, locus YOL006C, strain TOP1, hits give low values
# [27] = S. cerevisiae deletion strains, locus YPL055C, strain LGE1, hits give low values
# [28] = S. cerevisiae deletion strains, locus YPL241C, strain CIN2, hits give low values
# [29] = S. cerevisiae deletion strains, locus YPR135W, strain CTF4, hits give low values
# [30] = S. cerevisiae strains, strain wild type, hits give low values
# [31] = S. cerevisiae deletion strains, locus YJL187C, strain SWE1, hits give low values
# [32] = S. cerevisiae deletion strains, locus YKL190W, strain CNB1, hits give low values
smiles,measurement,setting,value
Cc1cccc(NC(=S)NC2CC3C=CC2C3)c1 (configuration not stated),normalized growth,[1],0.939
same,normalized growth,[2],0.998
same,normalized growth,[3],0.979
same,normalized growth,[4],0.985
same,normalized growth,[5],0.904 (active)
same,normalized growth,[6],1.01
same,normalized growth,[7],0.905 (active)
same,normalized growth,[8],0.978
same,normalized growth,[9],0.987
same,normalized growth,[10],0.91
same,normalized growth,[11],1.02
same,normalized growth,[12],0.926
same,normalized growth,[13],0.994
same,normalized growth,[14],0.685 (active)
same,normalized growth,[15],0.993
same,normalized growth,[16],0.435 (active)
same,normalized growth,[17],0.825
same,normalized growth,[18],0.882
same,normalized growth,[19],0.984
same,normalized growth,[20],0.949
same,normalized growth,[21],0.688
same,normalized growth,"S. cerevisiae deletion strains, locus YNL128W, strain TEP1, hits give low values",0.977
same,normalized growth,[22],0.98
same,normalized growth,[23],0.85
same,normalized growth,[24],0.993
same,normalized growth,[25],0.897
same,normalized growth,[26],0.182 (active)
same,normalized growth,[27],0.913
same,normalized growth,[28],0.91
same,normalized growth,[29],0.814
same,normalized growth,[30],0.927
CCOC(=O)c1ccc2[nH]c(-c3ccccc3)cc(=O)c2c1,normalized growth,[1],1.02
same,normalized growth,[2],1
same,normalized growth,[3],1.01
same,normalized growth,[4],1.01
same,normalized growth,[5],1.01
same,normalized growth,[6],1.02
same,normalized growth,[7],1.01
same,normalized growth,[8],1.01
same,normalized growth,[10],1.02
same,normalized growth,[11],1
same,normalized growth,[31],1.01
same,normalized growth,[12],1.01
same,normalized growth,[13],0.994
same,normalized growth,[32],1.01
same,normalized growth,[14],1.04
same,normalized growth,[15],1.01
same,normalized growth,[16],1.03
same,normalized growth,[17],1.03
same,normalized growth,[18],0.997
same,normalized growth,[19],1.01
same,normalized growth,[20],0.997
same,normalized growth,[22],1.01
same,normalized growth,[23],1.04
same,normalized growth,[24],1
same,normalized growth,[25],1.04
same,normalized growth,[26],1.04
same,normalized growth,[27],1.11
same,normalized growth,[28],1.03
same,normalized growth,[29],1.09
same,normalized growth,[30],1.03
CCOC(=O)c1nc(-c2ccccc2)sc1C(=O)OCC,normalized growth,[1],1
same,normalized growth,[2],0.955
same,normalized growth,[4],0.999
same,normalized growth,[5],0.947
same,normalized growth,[6],1
same,normalized growth,[7],0.958
same,normalized growth,[8],0.973
same,normalized growth,[9],0.958
same,normalized growth,[10],0.735
same,normalized growth,[11],0.958
same,normalized growth,[31],0.947
same,normalized growth,[12],0.973
same,normalized growth,[13],0.907
same,normalized growth,[32],0.961
same,normalized growth,[14],0.716 (active)
same,normalized growth,[15],0.968
same,normalized growth,[16],0.833
same,normalized growth,[17],0.814 (active)
same,normalized growth,[18],0.921
same,normalized growth,[19],0.963
same,normalized growth,[20],0.977
same,normalized growth,[22],0.995
same,normalized growth,[23],0.766 (active)
same,normalized growth,[24],0.981
same,normalized growth,[25],0.912
same,normalized growth,[26],0.718 (active)
same,normalized growth,[27],0.979
same,normalized growth,[28],0.921
same,normalized growth,[29],0.741
CN=c1nc(-c2ccccc2)n(-c2ccccc2)s1,normalized growth,[1],0.969
same,normalized growth,"S. cerevisiae deletion strains, locus YAL040C, strain CLN3, hits give low values",0.983
same,normalized growth,"S. cerevisiae deletion strains, locus YCL061C, strain MRC1 (second series), hits give low values",0.984
same,normalized growth,[6],0.973
same,normalized growth,"S. cerevisiae deletion strains, locus YDR363W, strain ESC2, hits give low values",0.983
same,normalized growth,"S. cerevisiae deletion strains, locus YER002W, strain NOP16, hits give low values",0.982
same,normalized growth,[9],0.905
same,normalized growth,[21],0.947
same,normalized growth,[22],0.905
same,normalized growth,"S. cerevisiae deletion strains, locus YNL175C, strain NOP13, hits give low values",0.978
same,normalized growth,"S. cerevisiae deletion strains, locus YNL197C, strain WHI3, hits give low values",0.99
same,normalized growth,"S. cerevisiae deletion strains, locus YNL224C, strain SQS1, hits give low values",0.987
same,normalized growth,[24],0.978
same,normalized growth,"S. cerevisiae deletion strains, locus YOR083W, strain WHI5 (second series), hits give low values",0.961
same,normalized growth,[28],0.982
CCOC(=O)c1sc(-c2ccc(C)cc2)nc1O,normalized growth,[1],0.182 (active)
same,normalized growth,[2],0.136 (active)
same,normalized growth,[4],0.267 (active)
same,normalized growth,[5],0.716 (active)
same,normalized growth,[6],0.195 (active)
same,normalized growth,[7],0.583 (active)
same,normalized growth,[8],0.122 (active)
same,normalized growth,[10],0.0748 (active)
same,normalized growth,[11],0.135 (active)
same,normalized growth,[31],0.107 (active)
same,normalized growth,[12],0.337 (active)
same,normalized growth,[13],0.174 (active)
same,normalized growth,[32],0.46 (active)
same,normalized growth,[14],0.409 (active)
same,normalized growth,[15],0.129 (active)
same,normalized growth,[16],0.228 (active)
same,normalized growth,[17],0.464 (active)
same,normalized growth,[18],0.345 (active)
same,normalized growth,[19],0.218 (active)
same,normalized growth,[22],0.301 (active)
same,normalized growth,[23],0.118 (active)
same,normalized growth,[24],0.313 (active)
same,normalized growth,[25],0.438 (active)
same,normalized growth,[27],0.659 (active)
same,normalized growth,[28],0.463 (active)
same,normalized growth,[29],0.368 (active)
same,normalized growth,[30],0.518 (active)

# From PubChem BioAssay AID1159580 (chemical genetic matrix, 2015)
